What all share (design): scale not given: direction of the effect not stated beside the values
The target in assay [1] is Protein translocase subunit SecA (Escherichia coli (strain K12)) (UniProt P10408). In words: Assay to Identify E. coli SecA ATPase Inhibitors. It counts as functional. The following applies: 30 µM.
Assay [2] has as its target T1, Ubiquitin-activating enzyme e1, putative (Leishmania donovani (strain BPK282A1)) (UniProt E9BSI1).
T1 sequence (whole entry): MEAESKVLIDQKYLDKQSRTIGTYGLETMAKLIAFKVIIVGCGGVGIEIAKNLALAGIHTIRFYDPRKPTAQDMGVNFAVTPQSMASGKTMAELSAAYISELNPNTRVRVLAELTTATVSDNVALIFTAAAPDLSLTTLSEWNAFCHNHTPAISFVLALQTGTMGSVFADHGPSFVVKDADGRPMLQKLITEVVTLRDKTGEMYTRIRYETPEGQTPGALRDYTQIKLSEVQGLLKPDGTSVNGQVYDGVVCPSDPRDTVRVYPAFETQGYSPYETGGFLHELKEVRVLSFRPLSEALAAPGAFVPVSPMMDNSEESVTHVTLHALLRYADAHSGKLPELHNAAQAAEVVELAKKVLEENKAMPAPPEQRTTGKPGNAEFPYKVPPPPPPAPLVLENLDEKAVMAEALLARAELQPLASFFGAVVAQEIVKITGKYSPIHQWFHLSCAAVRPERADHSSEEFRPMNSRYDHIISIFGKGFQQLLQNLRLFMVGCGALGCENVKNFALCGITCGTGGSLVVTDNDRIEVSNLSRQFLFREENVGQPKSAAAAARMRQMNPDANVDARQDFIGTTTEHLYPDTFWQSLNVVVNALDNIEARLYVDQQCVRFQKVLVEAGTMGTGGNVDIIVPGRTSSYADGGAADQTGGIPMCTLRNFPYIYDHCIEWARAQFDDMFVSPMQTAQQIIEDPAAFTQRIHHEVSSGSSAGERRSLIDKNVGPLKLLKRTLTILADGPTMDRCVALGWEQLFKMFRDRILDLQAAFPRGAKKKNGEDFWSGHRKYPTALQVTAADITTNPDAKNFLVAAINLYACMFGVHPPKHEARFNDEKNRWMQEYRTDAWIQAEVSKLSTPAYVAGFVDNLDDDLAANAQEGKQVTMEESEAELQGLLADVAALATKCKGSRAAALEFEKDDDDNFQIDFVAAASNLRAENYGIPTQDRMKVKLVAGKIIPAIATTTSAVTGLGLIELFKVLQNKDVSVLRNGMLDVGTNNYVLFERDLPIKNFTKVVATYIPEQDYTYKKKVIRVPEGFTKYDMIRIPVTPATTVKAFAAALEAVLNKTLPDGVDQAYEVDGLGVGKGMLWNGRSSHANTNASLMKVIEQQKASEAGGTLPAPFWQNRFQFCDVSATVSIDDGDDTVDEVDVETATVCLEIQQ
Briefly: Leishmania donovani Ubiquitin Activating Enzyme (LdE1). It counts as functional. The following applies: 30 µM.

For assay [3], the target named is AMP-activated protein kinase, AMPK (Homo sapiens) (UniProt P54646+O43741+P54619+Q9UGJ0+Q9Y478+Q13131+Q9UGI9). In words: AMP-dependent Kinase enzyme assay. An in vitro enzyme assay that detects ADP turnover that is directly proportional to AMPK activity. This uses naive AMPK that is activated during the assay with MK-8722. It counts as functional. Particulars: 30 µM.

Assay [4] addresses Sialic acid-binding Ig-like lectin 9 (Homo sapiens) (UniProt Q9Y336). In words: Hs-Siglec9 ALPHAscreen SOP 20170721. Particulars: 10 µM.
Assay [5] has as its system Trypanosoma cruzi. In words: Trypanosoma cruzi phosphomannomutase and mannose-1-phosphate guanylyltransferase assay. It counts as functional. The following applies: 10 µM.
Assay [6] addresses T2, Arginase-2, mitochondrial (Homo sapiens) (UniProt P78540).
T2 sequence (whole entry): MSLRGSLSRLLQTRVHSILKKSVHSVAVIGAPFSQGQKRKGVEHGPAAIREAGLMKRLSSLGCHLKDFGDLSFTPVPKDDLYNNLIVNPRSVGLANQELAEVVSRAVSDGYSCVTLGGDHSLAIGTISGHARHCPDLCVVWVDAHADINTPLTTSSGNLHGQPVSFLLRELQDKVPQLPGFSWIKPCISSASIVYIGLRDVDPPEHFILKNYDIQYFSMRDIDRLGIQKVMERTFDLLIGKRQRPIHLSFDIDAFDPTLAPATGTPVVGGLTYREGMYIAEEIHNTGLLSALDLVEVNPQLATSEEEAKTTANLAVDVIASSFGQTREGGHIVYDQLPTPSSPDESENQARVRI
Briefly: in vitro enzyme assay to detect the production of urea directly proportional to the activity of Arginase II. Also: in the data most compounds retested in dose-response had high values. The following applies: 33.3 µM. It counts as functional.

Assay [7] concerns the target T3, Proteasome subunit beta (Trypanosoma cruzi) (UniProt O96673).
T3 sequence (whole entry): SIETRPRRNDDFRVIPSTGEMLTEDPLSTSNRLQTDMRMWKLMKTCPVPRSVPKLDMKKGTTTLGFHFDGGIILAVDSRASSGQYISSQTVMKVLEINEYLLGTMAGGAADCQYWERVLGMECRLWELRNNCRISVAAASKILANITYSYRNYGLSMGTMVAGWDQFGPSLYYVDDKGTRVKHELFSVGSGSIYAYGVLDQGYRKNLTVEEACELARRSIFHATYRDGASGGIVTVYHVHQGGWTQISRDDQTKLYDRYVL
In words: Trypanosoma cruzi proteasome chymotrypsin-like activity (TcProtChymo) assay. Also: in the data most compounds retested in dose-response had high values. Particulars: 9.37 µM. It counts as functional.

Assay [8] is filed under the species Homo sapiens. In words: To identify inhibition of the IFN signalling (Jak-Stat) pathway via expression of an eGFP reporter gene under the control of an IFN-stimulated response element (ISRE) containing MxA promoter. Particulars: 30 µM. It counts as functional. For orientation: Reporter assays use an easily measured gene product as a stand-in for the process of interest.

Assay [9] addresses T4, Tyrosyl-tRNA synthetase, putative (Trypanosoma cruzi (strain CL Brener)) (UniProt Q4DSP6).
T4 sequence (whole entry): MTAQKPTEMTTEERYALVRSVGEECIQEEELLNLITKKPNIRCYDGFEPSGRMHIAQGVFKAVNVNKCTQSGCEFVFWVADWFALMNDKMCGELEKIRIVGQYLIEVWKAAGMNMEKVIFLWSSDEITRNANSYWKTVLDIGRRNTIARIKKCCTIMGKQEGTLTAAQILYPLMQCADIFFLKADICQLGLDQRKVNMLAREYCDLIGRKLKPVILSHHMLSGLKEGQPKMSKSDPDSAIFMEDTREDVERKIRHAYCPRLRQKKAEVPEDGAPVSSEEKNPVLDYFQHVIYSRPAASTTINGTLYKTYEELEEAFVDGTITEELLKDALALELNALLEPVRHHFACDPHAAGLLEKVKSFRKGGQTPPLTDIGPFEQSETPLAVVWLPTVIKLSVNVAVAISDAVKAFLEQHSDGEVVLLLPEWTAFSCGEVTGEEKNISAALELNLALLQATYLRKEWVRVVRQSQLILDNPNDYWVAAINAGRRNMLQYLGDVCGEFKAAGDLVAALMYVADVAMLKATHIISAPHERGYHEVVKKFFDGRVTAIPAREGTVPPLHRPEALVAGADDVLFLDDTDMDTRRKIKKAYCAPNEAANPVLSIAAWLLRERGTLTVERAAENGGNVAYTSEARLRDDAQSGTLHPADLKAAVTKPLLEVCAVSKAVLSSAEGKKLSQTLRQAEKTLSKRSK
In words: Trypanosoma cruzi tyrosyl tRNA synthetase (TcYRS) _High Tyrosine SOP. Also: in the data most compounds retested in dose-response had high values. The following applies: 30 µM. It counts as functional.

In assay [10] the target is T4, Tyrosyl-tRNA synthetase, putative (Trypanosoma cruzi (strain CL Brener)). In words: Trypanosoma cruzi tyrosyl tRNA synthetase (TcYRS) SOP. It counts as functional. The following applies: 30 µM.
The target in assay [11] is Chromo domain-containing protein 1 (Saccharomyces cerevisiae (strain ATCC 204508 / S288c) (Baker's yeast)) (UniProt P32657). Briefly: ScCHD-1 Enzyme Inhibition Assay. Also: in the data most compounds retested in dose-response had high values. The following applies: 30 µM. It counts as functional.

For some of these results: Entries with a potency or affinity are not part of this list.

Protein translocase subunit SecA (Escherichia coli (strain K12)), sequence (P10408 whole entry): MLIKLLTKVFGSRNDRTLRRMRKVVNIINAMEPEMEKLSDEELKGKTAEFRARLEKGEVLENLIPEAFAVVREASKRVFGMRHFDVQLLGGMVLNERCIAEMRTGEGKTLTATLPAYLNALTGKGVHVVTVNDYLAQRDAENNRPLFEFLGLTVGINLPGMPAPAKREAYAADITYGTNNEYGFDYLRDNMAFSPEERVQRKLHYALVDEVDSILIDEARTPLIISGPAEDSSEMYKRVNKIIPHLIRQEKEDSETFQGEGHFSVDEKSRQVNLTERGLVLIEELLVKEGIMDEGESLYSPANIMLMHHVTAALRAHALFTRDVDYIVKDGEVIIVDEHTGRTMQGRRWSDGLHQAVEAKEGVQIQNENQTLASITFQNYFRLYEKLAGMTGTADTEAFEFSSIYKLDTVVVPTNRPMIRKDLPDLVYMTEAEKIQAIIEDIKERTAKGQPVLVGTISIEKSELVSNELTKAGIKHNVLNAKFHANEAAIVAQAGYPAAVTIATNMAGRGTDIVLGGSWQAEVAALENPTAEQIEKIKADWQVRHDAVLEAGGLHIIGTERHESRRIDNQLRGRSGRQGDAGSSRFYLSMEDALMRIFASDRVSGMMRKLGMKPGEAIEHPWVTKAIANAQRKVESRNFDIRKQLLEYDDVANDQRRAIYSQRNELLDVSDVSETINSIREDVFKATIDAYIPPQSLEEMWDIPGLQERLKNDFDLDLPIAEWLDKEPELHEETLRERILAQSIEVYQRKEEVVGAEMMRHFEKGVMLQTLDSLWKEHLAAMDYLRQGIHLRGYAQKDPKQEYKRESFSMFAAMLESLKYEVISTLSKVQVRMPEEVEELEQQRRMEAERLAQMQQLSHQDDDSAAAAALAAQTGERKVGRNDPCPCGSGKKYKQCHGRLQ
Chromo domain-containing protein 1 (Saccharomyces cerevisiae (strain ATCC 204508 / S288c) (Baker's yeast)), sequence (P32657 whole entry, the tested form may be a part): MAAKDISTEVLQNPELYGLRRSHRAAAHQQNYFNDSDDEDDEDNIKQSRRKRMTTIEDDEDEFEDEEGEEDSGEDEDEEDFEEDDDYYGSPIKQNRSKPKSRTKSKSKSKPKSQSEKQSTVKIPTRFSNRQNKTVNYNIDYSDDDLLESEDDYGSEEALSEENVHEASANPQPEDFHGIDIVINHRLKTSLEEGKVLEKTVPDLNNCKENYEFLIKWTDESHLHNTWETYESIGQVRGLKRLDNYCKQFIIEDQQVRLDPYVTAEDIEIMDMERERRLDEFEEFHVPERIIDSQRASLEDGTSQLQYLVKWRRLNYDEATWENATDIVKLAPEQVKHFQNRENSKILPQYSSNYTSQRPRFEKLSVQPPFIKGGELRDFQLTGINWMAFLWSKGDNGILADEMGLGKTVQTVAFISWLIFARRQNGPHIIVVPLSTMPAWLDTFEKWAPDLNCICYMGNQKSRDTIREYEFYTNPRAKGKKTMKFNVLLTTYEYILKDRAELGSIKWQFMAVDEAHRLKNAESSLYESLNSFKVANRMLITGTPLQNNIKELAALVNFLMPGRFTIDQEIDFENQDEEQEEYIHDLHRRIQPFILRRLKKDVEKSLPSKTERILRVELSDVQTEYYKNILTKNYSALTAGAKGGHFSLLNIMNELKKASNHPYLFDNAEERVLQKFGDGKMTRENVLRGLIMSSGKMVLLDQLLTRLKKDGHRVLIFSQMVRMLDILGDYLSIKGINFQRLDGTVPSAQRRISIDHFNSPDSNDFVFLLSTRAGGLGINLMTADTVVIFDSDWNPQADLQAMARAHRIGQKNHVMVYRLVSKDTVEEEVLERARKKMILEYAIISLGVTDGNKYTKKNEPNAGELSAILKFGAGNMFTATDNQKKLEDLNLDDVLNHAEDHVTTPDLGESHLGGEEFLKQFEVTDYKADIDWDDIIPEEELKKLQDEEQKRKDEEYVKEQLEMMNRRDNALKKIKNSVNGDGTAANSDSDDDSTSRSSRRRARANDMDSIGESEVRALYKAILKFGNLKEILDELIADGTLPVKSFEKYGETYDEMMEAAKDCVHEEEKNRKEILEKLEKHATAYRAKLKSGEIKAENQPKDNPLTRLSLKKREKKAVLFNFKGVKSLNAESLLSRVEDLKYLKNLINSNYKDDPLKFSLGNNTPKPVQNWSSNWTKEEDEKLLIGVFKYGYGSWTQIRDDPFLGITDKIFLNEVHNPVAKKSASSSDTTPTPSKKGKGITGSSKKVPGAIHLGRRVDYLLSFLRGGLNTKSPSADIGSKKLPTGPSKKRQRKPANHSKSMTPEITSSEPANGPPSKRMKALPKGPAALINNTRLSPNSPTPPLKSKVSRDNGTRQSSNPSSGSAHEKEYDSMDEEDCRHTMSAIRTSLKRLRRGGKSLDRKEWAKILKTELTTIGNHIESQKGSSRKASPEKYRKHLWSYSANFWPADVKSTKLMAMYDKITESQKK
Sialic acid-binding Ig-like lectin 9 (Homo sapiens), sequence (Q9Y336 whole entry): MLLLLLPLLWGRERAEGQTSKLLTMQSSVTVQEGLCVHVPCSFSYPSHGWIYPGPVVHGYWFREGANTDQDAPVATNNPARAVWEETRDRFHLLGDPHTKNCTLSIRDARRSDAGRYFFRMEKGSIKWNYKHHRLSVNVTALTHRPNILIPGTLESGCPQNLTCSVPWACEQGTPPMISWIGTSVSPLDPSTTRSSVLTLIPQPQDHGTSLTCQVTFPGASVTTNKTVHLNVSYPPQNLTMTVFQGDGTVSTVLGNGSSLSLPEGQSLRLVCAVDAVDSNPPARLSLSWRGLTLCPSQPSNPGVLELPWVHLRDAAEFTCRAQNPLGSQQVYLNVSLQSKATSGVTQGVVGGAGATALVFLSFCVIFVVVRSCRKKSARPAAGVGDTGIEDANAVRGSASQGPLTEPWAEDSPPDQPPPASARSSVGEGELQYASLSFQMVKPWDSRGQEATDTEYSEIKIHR

Consider `CCN(CC)CCNC(=O)c1nn(CC)cc1Cl`, for which the Percent Effect in [1] was 0.115%; in [2], 20%; in assay [3], -10.1%; in assay [4], -7.51%; in assay [5] it was 2.55%; in [6], -10.7%. Also, the Percent Effect is 9.43% in assay [7]; 29.3% in [8]; 5.29% in [9]; 10.3% in assay [10]; -9.1% in assay [11].

For the compound `Cc1ccc(C(=O)N2CCCC(NC(=O)C(C)C)C2)c(O)c1` (stereo unspecified), the Percent Effect in assay [1] is -4.49%; in [2], 16.2%; in [3], -12.8%; in assay [4] it was 11.8%; in assay [5], 3.87%; in [6], -4.41%. The Percent Effect is 11.9% in [7]; 6.82% in assay [8]; 8.37% in assay [9]; 25.9% in assay [10]; -10.5% in assay [11].

On to `Cn1cc(CN2C[C@@H]3COC[C@]3(COc3ccc(C#N)cn3)C2)cn1`, for which the Percent Effect in assay [1] was -0.614%; in [2] it was 5.48%; in assay [3], -2.34%; in [4] it was 6.07%; in assay [5], -1.98%; in assay [6], 1.2%. For the same compound, the Percent Effect in assay [7] is 11.4%; in assay [8], 13.4%; in [9] it was 8.33%; in assay [10], 11.1%; in assay [11], -0.913%.

Take `CN(CC(=O)N1CCCC1c1cnn(C)c1)c1ccc(Cl)cn1` (stereo unspecified): the Percent Effect in assay [1] is -8.15%; in assay [2], 7.89%; in assay [3], -2.82%; in [4], -3.87%; in assay [5], -7.56%; in [6] it was 2.52%. Moreover, the Percent Effect turned out to be 7.19% in [7]; 6.79% in assay [8]; 2.46% in assay [9]; 6.17% in [10]; 0.471% in assay [11].

Take `COc1ccccc1OCC(=O)NS(=O)(=O)c1cc(F)ccc1F`: the Percent Effect in assay [1] is -2.96%; in assay [2], -2.7%; in assay [3] it was 1.01%; in assay [4] it was 2.58%; in assay [5], -5.99%; in assay [6], 0%. Moreover, the Percent Effect in assay [7] was 0.345%; in [8], 0.0392%; in [9], 0.529%; in assay [10], 4.88%; in [11], -1.41%.

Consider `O=C(c1cc[nH]n1)N1CCCC1C1CCN(Cc2ccccc2)CC1` (stereo unspecified), for which the Percent Effect in [1] was -0.52%; in assay [2], -7.89%; in assay [3] it was 10.9%; in assay [4], 1.13%; in [5] it was -7.11%; in assay [6], 1.18%. The Percent Effect in assay [7] is 16.6%; in [8] it was -0.106%; in assay [9] it was 4.25%; in assay [10], 7.79%; in [11] it was -1.17%.

For the compound `CN1CCN(C(=O)NC2CC2)Cc2cccnc21`, the Percent Effect in [1] is -0.328%; in assay [2] it was 10.7%; in [3], -1.13%; in assay [4] it was 3.38%; in assay [5], -1.35%; in [6] it was -23.5%. For the same compound, the Percent Effect is 12% in assay [7]; -4.24% in assay [8]; 6.25% in assay [9]; 25% in assay [10]; -7.54% in assay [11].

`CCc1ccc(NC(=O)c2cnc(N3CCN(C)CC3)nc2C)cc1`: the Percent Effect in assay [1] was -3.08%; in [2], 20.8%; in assay [3], -8.09%; in assay [4], -20.9%; in assay [5] it was 4.63%; in assay [6], -0.645%. Further, the Percent Effect in assay [7] is 8.01%; in [8], 15.9%; in assay [9], 2.12%; in [10], 11.5%; in assay [11], -10.8%.

For the compound `O=C(NCc1cccc2cccnc12)N1CCC(n2cncn2)CC1`, the Percent Effect in assay [1] is -2.83%; in assay [2] it was 6.33%; in [3], 9.77%; in [4], 5.48%; in assay [5] it was -5.03%; in assay [6] it was 2.37%. Moreover, the Percent Effect in assay [7] is -0.515%; in [8] it was 12.1%; in [9], 9.38%; in [10], 7.59%; in [11] it was -4.9%.

As for `CC(C)Oc1ccc(CSc2nnc(CN3CCCC3=O)o2)cc1`, the Percent Effect is -7.37% in [1]; -5.33% in assay [2]; -6.5% in assay [3]; 10% in assay [4]; 8.28% in assay [5]; 1.04% in [6]. The Percent Effect in assay [7] is 9.24%; in [8], 13.4%; in assay [9], 1.64%; in assay [10] it was 6.17%; in assay [11], -3.99%.

As for `COc1ccc(C(=O)N(C)Cc2cccc(C#N)c2)c(OC)c1OC`, the Percent Effect was -2.52% in assay [1]; 8.11% in assay [2]; -1.05% in [3]; 10.9% in [4]; 1.95% in assay [5]; -2.08% in assay [6]. The Percent Effect was 14.3% in assay [7]; 1.4% in [8]; 2.97% in assay [9]; 3.66% in assay [10]; -2.24% in [11].

(Values after ChEMBL document CHEMBL3988442, “University of Dundee, Small-Polar-MMV Screening Library” (2021).)
